The list is not random: actives were taken first. Their share in the collection is about 12%.
Sfp inh – blocks B. subtilis Sfp PPTase activity. Potency, µM, hits mostly inhibitors. actives 3.5% (n = 310,000). AID 1490. Q9F4F7. Biochemical Sfp PPTase activity, qHTS;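 note: the enzyme is Sfp with the accession as filed and its product quenches rhodamine fluorescence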
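Buffer: 50 mM Hepes-Na pH 7.6, 10 mM MgCl2, 0.01% Nonidet P-40, 0.01% BSA. Enzyme 15 nM, pre-exposed to compound 15 min; substrates then added and fluorescence change tracked over 30 min.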
ALDH1A1 block – ALDH1A1 (human) enzyme inhibition. Potency, µM (titrated, usually from 75.3 µM), most hits filed as inhibitors. P00352. actives 7.3% (n = 220,000). AID 1030. Purified ALDH1A1, NADH fluorescence, propionaldehyde substrate; active = well fitted inhibition curve with a large enough effect, not every such curve was filed as active; inconclusive = small, poorly fitted or top-dose-only effect, or another doubt; inactive = no such curve, though single readings can be large or run the other way
RORg inh – blocks mouse ROR gamma transcriptional activity; actives 5.4% (n = 310,000); P51450; AID 2551; Drosophila S2 Gal4-RORgamma UAS-luciferase reporter, 20 h; Potency, µM (top dose mostly 53.6 µM), usual class: inhibitors; note: nearly all actives have a fitted effect of over 60% in size
Target sequence (P51450 whole entry, looked up, the tested form may be a part): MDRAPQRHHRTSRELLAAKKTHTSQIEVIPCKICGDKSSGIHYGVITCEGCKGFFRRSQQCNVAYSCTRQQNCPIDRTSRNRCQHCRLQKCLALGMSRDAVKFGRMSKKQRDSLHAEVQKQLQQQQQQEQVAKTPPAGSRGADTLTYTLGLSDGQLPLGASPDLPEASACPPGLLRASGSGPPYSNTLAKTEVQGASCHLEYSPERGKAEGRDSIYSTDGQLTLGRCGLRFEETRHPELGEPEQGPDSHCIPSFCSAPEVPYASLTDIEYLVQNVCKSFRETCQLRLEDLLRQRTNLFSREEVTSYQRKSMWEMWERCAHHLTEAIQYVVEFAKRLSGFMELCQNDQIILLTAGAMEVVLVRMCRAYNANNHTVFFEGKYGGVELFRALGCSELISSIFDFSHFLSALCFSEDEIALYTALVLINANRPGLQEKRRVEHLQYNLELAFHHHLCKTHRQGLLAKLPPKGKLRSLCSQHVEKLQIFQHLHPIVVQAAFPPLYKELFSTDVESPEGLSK
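Drosophila S2 cells stably expressing Gal4-DBD/mouse RORγ fusion under metallothionein promoter plus UAS-luciferase; compound 1 h, then 700 uM CuSO4 induction for 20 h at ambient temperature; inhibition read as reduced luminescence.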
Gal4-VP16 FLuc – Gal4-VP16 reporter inhibition counter-screen; actives 3.5% (n = 310,000); Drosophila S2 Gal4-VP16 UAS-luciferase, luminescence, 20 h; Potency, µM (series often up to 53.6 µM), hits mostly inhibitors;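 note: Gal4-VP16 expression switched on by copper sulfate through the metallothionein promoter; nearly all actives have a fitted effect of over 50% in size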
PLK1 PBD block – PLK1 (human) polo-box domain binding inhibition | actives 2.8% (n = 360,000) | Potency, µM, most hits filed as inhibitors | P53350 | Plk1 PBD binding of FITC phosphopeptide, fluorescence polarization; note: series mostly up to about 57 µM; nearly all actives have a fitted effect of over 65% in size
Of the large screens only hits and unclear results are named; the others gave an inactive call. Unless noted, calls come from the whole dose curve; as a rule, active = well fitted curve in the direction sought with a large enough effect; inconclusive = small, poorly fitted or top-dose-only effect, or another doubt; inactive = no such curve, though single readings can be large; an effect the other way counts as inactive or inconclusive.

CCc1nc2c(OCc3ccc(Cl)cc3Cl)cccn2c1N(C)C(=O)CC(C)C	none (no result: Sfp inh, ALDH1A1 block, RORg inh, Gal4-VP16 FLuc)
C/C(CC(=O)Nc1cc(C)ccn1)=N\NC(=O)c1cccc(C)c1	ALDH1A1 block inconclusive, RORg inh 11µM
O=C(Nc1cccc(-c2nn[nH]n2)c1)c1cccs1	RORg inh 7.94µM, Gal4-VP16 FLuc 10µM (no result: ALDH1A1 block)
C[C@]12c3[nH]c4cc(-c5ccco5)ccc4c3CCN1C(=O)[C@@H](CC(=O)NCc1ccco1)C[C@@H]2C(=O)N1CCOCC1	none (no result: Sfp inh, ALDH1A1 block, RORg inh, Gal4-VP16 FLuc)
CC(=O)Nc1c([N+](=O)[O-])cc2c3c(cccc13)CC2	none (no result: Sfp inh, ALDH1A1 block, RORg inh, Gal4-VP16 FLuc)
Cc1cccc(C)c1-n1nnnc1C(c1cc2ccccc2o1)N1CCN(C/C=C/c2ccccc2)CC1 (stereo not drawn)	none (no result: Sfp inh, ALDH1A1 block, RORg inh, Gal4-VP16 FLuc)
COc1ccccc1C(=O)NCCn1cc(SCC(=O)Nc2nnc(C)s2)c2ccccc21	ALDH1A1 block 0.32µM
Cc1cc(=O)c2c(O)c3c(O)cc(O)c4c5c(O)cc(O)c6c(O)c7c(=O)cc(C)c8c1c2c(c34)c(c65)c78	Sfp inh 50µM (no result: PLK1 PBD block)
CCOC(=O)c1sc(NC(=O)Nc2ccccc2F)nc1C	RORg inh 7.94µM, Gal4-VP16 FLuc 8.91µM
CN(C)C(=S)N=c1ssc(=S)n1Cc1cccnc1	PLK1 PBD block 27µM (no result: Sfp inh, ALDH1A1 block, RORg inh, Gal4-VP16 FLuc)
O=C1CC(NC23CC4CC(CC(C4)C2)C3)C(=O)N1c1ccc2c(c1)OCO2 (stereo not drawn)	ALDH1A1 block 11µM
COC(=O)CCC(=O)N(CCN(C(=O)CCC(=O)OC)c1ccccc1)c1ccccc1	none
O=C(CSC(=S)N1CCOCC1)Nc1nc(-c2ccccc2)c(-c2ccccc2)o1	RORg inh 11µM, Gal4-VP16 FLuc inconclusive
C=C1C(=O)O[C@@H]2[C@H]1[C@@H](OC(=O)/C(C)=C/C)C/C(C)=C\C(=O)/C=C(\C)[C@@H]2O	RORg inh inconclusive, Gal4-VP16 FLuc 11µM (no result: ALDH1A1 block)
COc1ccccc1-c1nnc(NC(=O)CSc2nncn2C)s1	ALDH1A1 block inconclusive, RORg inh 8.9µM, Gal4-VP16 FLuc inconclusive
Cc1ccc(C(=O)Nc2ccc3nc(C)sc3c2)s1	RORg inh inconclusive
O=CNc1c(Cl)cc2c(c1Cl)Cc1cc([N+](=O)[O-])ccc1-2	none (no result: Sfp inh, ALDH1A1 block, RORg inh, Gal4-VP16 FLuc)
CS(=O)(=O)c1ccc(Cl)c(NC(=O)CCl)c1	ALDH1A1 block 3.2µM, RORg inh 14µM
c1nc(SSc2ncnc3nc[nH]c23)c2[nH]cnc2n1	PLK1 PBD block 0.84µM (no result: Sfp inh, ALDH1A1 block, RORg inh, Gal4-VP16 FLuc)
O=C/C=C/c1ccc(O)cc1	ALDH1A1 block 3.55µM (no result: PLK1 PBD block)
CCN(CC)S(=O)(=O)c1ccc2oc(SCC3CN=C(c4ccc(OC)cc4)S3)nc2c1 (stereo not drawn)	ALDH1A1 block 22µM, Gal4-VP16 FLuc inconclusive
CC1CCCCC1NC(=S)NC(=O)c1cccs1 (stereo not drawn)	RORg inh 1.58µM, Gal4-VP16 FLuc 12.6µM (no result: ALDH1A1 block)
O=C(CN1CCCc2ccccc21)N/N=C/c1c(O)ccc2ccccc12	RORg inh 1.3µM, Gal4-VP16 FLuc 0.79µM
Cc1c(Cl)cccc1NC(=O)C[C@H]1Sc2ccccc2NC1=O	none (no result: Sfp inh, RORg inh, Gal4-VP16 FLuc, PLK1 PBD block)
C=C1C(=O)O[C@H]2[C@H]1[C@H](OC(=O)/C(C)=C\C)C[C@]1(CO1)[C@@H]1[C@H](OC(C)=O)C=C(C)[C@]21O	none (no result: Sfp inh, ALDH1A1 block, RORg inh, Gal4-VP16 FLuc)
COC(=O)c1ccccc1SC1CC(=O)N(c2ccccc2)C1=O (stereo not drawn)	Sfp inh inconclusive, ALDH1A1 block inconclusive, RORg inh inconclusive, Gal4-VP16 FLuc inconclusive
COc1ccc(C(=O)Nc2nc(-c3ccccn3)cs2)cc1S(=O)(=O)N1CCOCC1	PLK1 PBD block 24µM (no result: Sfp inh, ALDH1A1 block, RORg inh, Gal4-VP16 FLuc)
COc1cc(CNc2ccc3c(c2)CCC3)cc(OC)c1O	Sfp inh 40µM, ALDH1A1 block 20µM, PLK1 PBD block inconclusive
Cc1ccc(C)c2[nH]c(=O)c(CCNC(=O)c3cc4ccccc4o3)cc12	Gal4-VP16 FLuc 13µM
CCOc1ccc(/C=N/NC(=O)c2nnn(-c3nonc3N)c2-c2ccc(OCC)cc2)cc1	ALDH1A1 block inconclusive, RORg inh inconclusive, Gal4-VP16 FLuc inconclusive
COc1ccc(OCc2ccc(/C=N\NC(=O)c3sccc3C)o2)cc1	RORg inh 11µM, Gal4-VP16 FLuc inconclusive (no result: ALDH1A1 block)
Cc1ccccc1NC(=S)NCc1ccccc1	RORg inh 3.98µM, Gal4-VP16 FLuc 11.2µM
Cc1[nH]nc(-c2ccc(O)cc2O)c1Oc1ccccc1	RORg inh inconclusive, Gal4-VP16 FLuc inconclusive
